Activation data for 88 molecules are collected here from PubChem BioAssay AID602163 (The Scripps Research Institute Molecular Screening Center, 2012).

Molecules are shown by their SMILES. The whole screen tested about 360,000 compounds, of which about 1,100 (0.31%) were called active. Cut-off read from the data, not from the text of the source: active = activation above about 7.5%; inactive = the rest. The sample as a whole holds a higher share of actives than the screen did.

This test concerns Methionine sulfoxide reductase A (Bos taurus). In words: activation of methionine sulfoxide reductase A – biochemical, absorbance, bovine, HTS, primary screen (AID 602163).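 Note: 0% = vehicle and 100% = reference activator.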 Particulars: purified bovine MsrA, absorbance read-out; at 10.6 µM; stronger effect = higher value.
With `COc1ccc(N2CCN(S(=O)(=O)c3cc4c5c(c3)C(C)C(=O)N5CCC4)CC2)cc1` (stereo not drawn), the activation is 0.45% (inactive).

For the molecule `CC(C)(C)C(=O)CCN1C(=O)C2(OCCO2)c2ccccc21`, the activation was 10.5% (active).

As for `Cc1ccc(S(=O)(=O)N2CCC(C(=O)N3CCCCCCC3)CC2)cc1`, the activation is -4.45% (inactive).

In the case of `CN1CCN(c2ccc3c(c2)OC[C@H](Cc2ccccc2)NS3(=O)=O)CC1`, the activation is -2% (inactive).

In the case of `COc1ccccc1CNC(=O)C1CCN(S(=O)(=O)c2ccc3c(c2)OCCO3)CC1`, the activation is -2.2% (inactive).

Turning to `COc1ccccc1CNC(=O)c1cc(-c2cc(F)ccc2OC)n[nH]1`, the activation is 1.13% (inactive).

In the case of `CCn1c(C)nc2c1C(=O)c1ccccc1C2=O`, the activation is 6.51% (inactive).

In the case of `O=C(Nc1ccccc1)c1nnsc1S(=O)(=O)c1ccc(Cl)cc1`, the activation is -11.8% (inactive).

Regarding `O=C(O)/C=C/c1cn(Cc2ccccc2)nc1-c1cccs1`, the activation is 9.05% (active).

Turning to `CC(C)(C)N1C(=O)c2c(C(=O)OCc3ccccc3)[nH]c(-c3ccccc3)c2C1=O`, the activation is -2.85% (inactive).

Turning to `S=c1[nH]nc(Nc2ccccc2)s1`, the activation was 3.66% (inactive).

For `COc1ccc(C(=O)COC(=O)c2ccc([N+](=O)[O-])s2)cc1OC`, the activation is 12.4% (active).

Regarding `C=C(C)C(=O)O[C@H]1C/C(C)=C\C(=O)/C=C(\C)[C@H](O)[C@@H]2OC(=O)C(=C)[C@@H]21`, the activation was -5.09% (inactive).

As for `COc1ccc(C(CNC(=O)c2cccnc2SC)N2CCOCC2)cc1` (stereo not drawn), the activation is -1.39% (inactive).

`O=C(CN1CCN(c2ccc(O)cc2)CC1)Nc1ccc(-c2ccccc2)cc1`: the activation was -3.19% (inactive).

As for `Cn1c(=O)c2[nH]c(NCC3CCCO3)nc2n(-c2ccccc2)c1=O` (stereo not drawn), the activation was -0.78% (inactive).

For `COc1ccc(/C=C/C2=CC(C)(C)NC(=S)N2)c(OC)c1`, the activation is -3.37% (inactive).

Take `C=CCN1C(=O)C2(OCCCO2)c2cccc(Cl)c21`: the activation is -1.83% (inactive).

Take `CC(C)Cn1cnc2c(SCc3ccc(Cl)cc3)nc(N)nc21`: the activation was -1.84% (inactive).

As to `CCOC(=O)Cc1csc(NC(=O)CSc2nnc(-c3cccnc3)n2Cc2ccco2)n1`, the activation is -2.57% (inactive).

Regarding `CCCCNC(=O)OCCSCCS(=O)(=O)c1ccc(Cl)cc1`, the activation is -0.48% (inactive).

Take `COc1ccc(C2=NN(C(=O)CSc3nc(=O)n4ccc(C)cc4n3)C(c3ccc(C)cc3)C2)cc1` (stereo not drawn): the activation was -4.23% (inactive).

Regarding `CN(C(=O)c1cccc(NC(=O)Cc2ccc(NC(=O)C3CCCN(C(=O)C4CC4)C3)cc2)c1)C1CC1` (stereo not drawn), the activation is -5.02% (inactive).

On to `CC(NS(=O)(=O)c1ccccc1)c1n[nH]c(=S)n1-c1ccccc1` (stereo not drawn), for which the activation is -0.57% (inactive).

Take `CCOCCCNCc1ccc(OCc2ccc(F)cc2)c(OC)c1`: the activation is -0.52% (inactive).

For the molecule `Nc1ccn(C2CC(O)C(CO)O2)c(=O)n1` (stereo not drawn), the activation was -1.31% (inactive).

On to `CCCc1c(C)nc2c(Br)cccc2c1Cl`, for which the activation was -2.47% (inactive).

`COc1ccc(NC(=O)NCc2ccc3c(c2)OCO3)c(OC)c1`: the activation was -3.53% (inactive).

As to `CCN(CC)C(=O)Cn1cc(S(=O)(=O)CC(=O)NCc2ccc3c(c2)OCO3)c2ccccc21`, the activation was -1.14% (inactive).

As to `COc1ccc(C(=O)OCC(=O)Nc2ccc3[nH]c(=O)[nH]c3c2)c(OC)c1OC`, the activation is 1.62% (inactive).

For the molecule `C=C(C)C1CC=C(C)/C(=N\NC(=O)CNc2ccccc2OC)C1` (stereo not drawn), the activation was -4.34% (inactive).

For `CC1(C)CC(=O)C(C=NCc2cccnc2)=C(O)C1`, the activation is -1.39% (inactive).

For the molecule `COc1cccc(/C=C/C(=O)OCC(=O)N2CCN(c3ccccc3)CC2)c1`, the activation is -1.19% (inactive).

Regarding `Cc1cc(OC(C)C(=O)Nc2ccc(S(=O)(=O)Nc3onc(C)c3C)cc2)cc(C)c1Cl` (stereo not drawn), the activation was -4.68% (inactive).

As to `O=C(NC1CCN(C(=S)Nc2ccc(Cl)cc2)CC1)C1CCCCC1`, the activation is -9.13% (inactive).

For the molecule `COc1ccc(NC(=O)CSc2nnnn2-c2cccc(OC)c2)cc1`, the activation was -2.59% (inactive).

As for `CCOc1ccc2[nH]c(=O)c(CN(CCCO)C(C)=O)cc2c1`, the activation was -0.13% (inactive).

On to `CC(C)CCNC(=O)C1CCC(CNc2c(N3CCC(C)CC3)c(=O)c2=O)CC1` (stereo not drawn), for which the activation is -7.85% (inactive).

For `O=C(NCc1ccccc1)C1c2ccccc2OCC(=O)N1C1CC1` (stereo not drawn), the activation was 8.21% (active).

As to `O=C(c1ccco1)N1CCN(C(=S)Nc2cc(F)cc(F)c2)CC1`, the activation is -6.94% (inactive).

As to `CCCCCCNC(=O)CSc1nccn1Cc1ccccc1`, the activation was -3.24% (inactive).

With `COC(=O)C1(O)CC(C(C)C)=NN1C(=O)c1ccc(Cl)cc1` (stereo not drawn), the activation is -2.59% (inactive).

In the case of `CCN(CC(=O)Nc1ccccc1OC)C(=O)Cn1cnc2ccccc2c1=O`, the activation is -6.89% (inactive).

For the molecule `O=C(NC1CCc2ccccc21)C12CN(Cc3ccccc3)CC1C(c1cccc([N+](=O)[O-])c1)=NO2` (stereo not drawn), the activation was -4.81% (inactive).

For `CSC1=NC2(C)CCCCC2C12C=CC(=O)C=C2` (stereo not drawn), the activation was -3.42% (inactive).

Turning to `O=C1C(Sc2cccc(F)c2)=C[C@@]2(O)CC[C@@H](O)[C@]1(Sc1cccc(F)c1)[C@H]2O`, the activation is 11.4% (active).

Regarding `Cc1ccc(S(=O)(=O)n2nc(OC(=O)C(C)(C)C)cc2N)cc1`, the activation was 19.7% (active).

For the molecule `COc1ccc2nc(N3CCCC(O)C3)c(C#N)cc2c1` (stereo not drawn), the activation was 19.6% (active).

Consider `CCOC(=O)[C@H]1Nc2ccc(Cl)cc2[C@@H]2[C@H]1C1CC(c3ccccc31)N2C(=O)OCc1ccccc1` (stereo partly drawn), for which the activation is -4.81% (inactive).

On to `N=c1c2c3c(sc2ncn1CCCN1CCOCC1)CCCCC3`, for which the activation was -6.06% (inactive).

In the case of `COC(=O)C1[C@H]2SC(C)(C)C(C(=O)OC)N2C(=O)N1Cc1nc2ccccc2s1` (stereo partly drawn), the activation is -2.77% (inactive).

Consider `CCOc1ccccc1NC(=O)C1CCCN(C(=O)Nc2ccccc2)C1` (stereo not drawn), for which the activation is -2.87% (inactive).

With `O=C(O)CC(CC(=O)N1CCOCC1)c1ccccc1` (stereo not drawn), the activation is -2.3% (inactive).

Consider `CCN(CC)S(=O)(=O)c1ccc(OC(C)C)c(N)c1`, for which the activation is -3.46% (inactive).

For the molecule `Cc1ccc2c(CC(=O)NCc3cccs3)coc2c1`, the activation is -2.6% (inactive).

`Nn1c(SCC(=O)Nc2ccc3c(c2)CCC3)nnc1C1CC1`: the activation was 0.99% (inactive).

Turning to `O=C(O)C1OC(C(=O)O)C2C1C(F)(F)C2(F)F` (stereo not drawn), the activation is 0.7% (inactive).

`CCn1c(=S)[nH]c2sc3c(c2c1=O)CCCCC3`: the activation is 1.11% (inactive).

As for `CC(=O)N(O)CCCCCNC(=O)CCC(=O)N(O)CCCCCNC(=O)CCC(=O)N(O)CCCCCNC(=O)CCC(=O)O`, the activation was 8.82% (active).

Turning to `Cn1c(CCCOc2ccc(Cl)cc2Cl)n[nH]c1=S`, the activation was -3.29% (inactive).

Turning to `Brc1ccc(-c2n(-c3ccccn3)c3ccccc3[n+]2-c2ccccn2)cc1`, the activation is -3.31% (inactive).

For `CCOC(=O)C(C)n1cnc2c(nnn2-c2cccc(OC)c2)c1=O` (stereo not drawn), the activation is -0.63% (inactive).

In the case of `Cn1sc(NC(=O)c2ccccc2)nc1=O`, the activation is 14.9% (active).

`O=C(Nc1ccc2c(c1)OCCO2)C(c1ccc(F)cc1)N1CCCCC1` (stereo not drawn): the activation was -9.07% (inactive).

Take `CCCCNC(=O)OC(C)CNC(=O)OC` (stereo not drawn): the activation is 8.8% (active).

`CC(C)NC(=S)NN=C1CCCCCCCCCCC1`: the activation was -2.24% (inactive).

Consider `COc1ccc(C(CNC(=O)c2cc3c(s2)CCCC3)N2CCOCC2)cc1` (stereo not drawn), for which the activation is 9.37% (active).

As for `CCOc1ccc(C(C)=O)cc1COC(=O)CN1C(=O)NC2(CCCC2)C1=O`, the activation is -2.45% (inactive).

For the molecule `O=C(CN1C(=O)NC2(CCCC2)C1=O)OCCOc1ccc(F)cc1`, the activation is -0.72% (inactive).

`O=C(NCCOc1ccccc1)N1[C@H]2CC[C@@H]1C=C(c1ccc(F)cc1OCc1ccccc1)C2`: the activation was -0.63% (inactive).

For `O=C(Nc1ccc(S(=O)(=O)Nc2ncccn2)cc1)C12CC3CC(CC(C3)C1)C2`, the activation is -5.78% (inactive).

For `CCOc1cccc(-n2nnnc2-c2ccc(OC)cc2)c1`, the activation was 15.8% (active).

Take `COc1ccc(C2C(C(C)=O)=C(O)C(=O)N2c2nccs2)cc1` (stereo not drawn): the activation was -4.03% (inactive).

For `COc1ccc(NC(=O)COC(=O)CNC(=O)C2CCCCC2)cc1`, the activation is -4.73% (inactive).

Take `COc1cc(NC(=O)COC(=O)c2cnc(C)cn2)c(C)cc1[N+](=O)[O-]`: the activation is -4.41% (inactive).

For the molecule `COc1ccc(S(=O)(=O)N2CCOCC2)cc1NC(=O)Cc1coc2cc(C)ccc12`, the activation was -1.58% (inactive).

For `O=C(O)Cc1ccc(NC(=O)C2CCCCC2C(=O)O)cc1` (stereo not drawn), the activation was 8.45% (active).

Regarding `COc1ccc2cc(C(=O)C3CCCN(C(=O)c4sc(C)nc4C)C3)ccc2c1` (stereo not drawn), the activation was -0.96% (inactive).

As for `COC(=O)CN1C(=O)C(O)=C(C(C)=O)C1c1ccc([N+](=O)[O-])cc1` (stereo not drawn), the activation is 8.27% (active).

As to `O=c1[nH]snc1-c1c(Cl)cccc1Cl`, the activation is -0.32% (inactive).

On to `CCc1cc2c(=O)n(-c3ccccc3)c(SCC(=O)O)nc2s1`, for which the activation was -3.91% (inactive).

Consider `S=c1[nH]nc(NCCc2ccccc2)s1`, for which the activation was 10.4% (active).

Consider `COc1cc(NC(=O)COC(=O)c2ccc([N+](=O)[O-])s2)cc(OC)c1OC`, for which the activation is 10.6% (active).

In the case of `S=c1nccc(-c2cc(Cl)sc2Cl)[nH]1`, the activation was -10.9% (inactive).

Turning to `COc1ccc(Cl)cc1NS(=O)(=O)c1cccc(C(=O)NC2CCC(O)CC2)c1` (stereo not drawn), the activation is -0.8% (inactive).

In the case of `Cc1noc(NS(=O)(=O)c2ccc(NC(=O)C34CCC(CC3)C4)cc2)c1C`, the activation was 7.83% (active).

Turning to `O=C(CSc1ccccc1)Nc1cccc(S(=O)(=O)N2CCCCC2)c1`, the activation was -2.42% (inactive).

Regarding `C=CCn1c(SCC(=O)/C(C#N)=C(\C)N)nc2sc(C)c(C)c2c1=O`, the activation was -12.1% (inactive).
